This passage reports outcome and AC50 results from PubChem BioAssay (EPA / NIEHS).

Active and inactive are the calls of the source. The calls were made as follows: active = hit-call score of the fitted dose curve at least 0.9, where 1 is the maximum; inactive = score below 0.9.

In general, AC50 refers to the concentration at which the activity in the assay is half-maximal.

For assay [1], the target named is Transcription factor E2F1 (Homo sapiens) (UniProt Q01094). As to the kind of experiment: ATG_E2F_CIS: Attagene CIS-FACTORIAL HepG2 Assay for human E2F Transcription Factor 1 (AID 2282935). As to conditions: HepG2 Attagene cis-reporter, E2F reporter RNA transcripts; actives raise or lower the signal. A digest of the protocol:
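First, HepG2 cells were transfected with reporter transcription units. Next, they were dosed for 24 h. Then RNA was isolated, converted to cDNA, PCR-amplified, FAM-labeled, HpaI-digested and analyzed by capillary electrophoresis.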

A short description of assay [2]: ATG_E_Box_CIS: Attagene CIS-FACTORIAL HepG2 Assay for human Enhancer Box (E-box) (AID 2282936). As to conditions: HepG2 E-box cis-reporter transcription, actives raise or lower the signal. A digest of the protocol: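 Endogenous transcription factor activity was sensed in human HepG2 liver cells through transfected cis-promoter reporter units. After 24 h of dosing, total RNA was reverse-transcribed and reporter cDNA resolved by capillary electrophoresis.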

The nature of assay [3]: ATG_M_61_CIS: Attagene CIS-FACTORIAL HepG2 Assay for M61 Transcription Factor (Internal Marker) (AID 2282937). Conditions: HepG2 Attagene CIS-FACTORIAL M61 internal marker reporter; actives raise or lower the signal. A digest of the protocol:
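Endogenous transcription factor activity in HepG2 is read through transiently transfected cis-element reporter units. After 24 h dosing, RNA undergoes reverse transcription, PCR and primer extension with 6-FAM before capillary electrophoresis; DMSO-referenced bidirectional fit.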

Assay [4] can be described thus: ATG_EGR_CIS: Attagene CIS-FACTORIAL HepG2 Assay for human Early Growth Response 1 (EGR1) (AID 2282938). As to conditions: HepG2 Attagene CIS-FACTORIAL EGR reporter mRNA; actives raise or lower the signal. In a few lines: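 Activity is taken as induction or loss of reporter mRNA versus DMSO, fitted bidirectionally. Transcripts from cis-regulated reporter units in transiently transfected HepG2 were measured after 24 h by RT-PCR with capillary electrophoresis.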

A short description of assay [5]: ATG_M_19_CIS: Attagene CIS-FACTORIAL HepG2 Assay for M19 Transcription Factor (Internal Marker) (AID 2282939). As to conditions: HepG2 Attagene CIS-FACTORIAL M19 internal marker reporter; actives raise or lower the signal. A digest of the protocol: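 Internal marker readout, fitted in both directions against DMSO, from HepG2 cells carrying transfected cis-element reporter constructs; RT-PCR and capillary electrophoresis of reporter mRNA after 24 h exposure.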

The nature of assay [6]: ATG_ERE_CIS: Attagene CIS-FACTORIAL HepG2 Assay for Estrogen Response Element (ERE) (AID 2282940). As to conditions: HepG2 ERE cis-reporter, Attagene RNA transcript; actives raise or lower the signal. A digest of the protocol: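 After 24 h compound treatment, RNA from transfected HepG2 cells was reverse-transcribed, reporter cDNA PCR-amplified, FAM-labelled, HpaI-cut and resolved by capillary electrophoresis. ERE-driven cis reporter transcripts reflect endogenous factors; gain or loss scored against DMSO.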

Assay [7] can be described thus: ATG_Ets_CIS: Attagene CIS-FACTORIAL HepG2 Assay for human Erythroblast Transformation Specific (ETS) (AID 2282941). Conditions: HepG2 ETS cis-reporter transcription, actives raise or lower the signal. In a few lines:
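Multiplexed reporter transcript profiling: HepG2, 24 h treatment, total RNA to cDNA, PCR, 6-FAM labelling, HpaI cut, capillary electrophoresis. Gain- or loss-of-signal fitted against DMSO.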

Assay [8] deals with Hepatocyte nuclear factor 3-beta (Homo sapiens) (UniProt Q9Y261). Nature of the assay: ATG_FoxA2_CIS: Attagene CIS-FACTORIAL HepG2 Assay for human Forkhead box A2 (FOXA2) (AID 2282942). As to conditions: HepG2 cis-reporter transcription factor activity, 24 h; actives raise or lower the signal. A digest of the protocol: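 Reporter transcript induction is measured by fluorescence after capillary electrophoresis of RT-PCR products from HepG2 cells exposed 24 h. Cis-regulated reporter units report endogenous factor activity; curves fitted both directions against DMSO.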

Assay [9] in a line: ATG_FoxO_CIS: Attagene CIS-FACTORIAL HepG2 Assay for human Forkhead box O (FoxO) (AID 2282943). As to conditions: HepG2 Attagene cis-reporter, FoxO element, mRNA; actives raise or lower the signal. In a few lines: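 Values reflect reporter mRNA induction or loss in HepG2 cells 24 h post-dosing, fitted bidirectionally with DMSO as negative control and baseline. Detection used RT-PCR and fluorescence capillary electrophoresis.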

Assay [10] in a line: ATG_GATA_CIS: Attagene CIS-FACTORIAL HepG2 Assay for human GATA Binding Protein (AID 2282944). Conditions: HepG2 GATA cis-element reporter, Attagene multiplex mRNA; actives raise or lower the signal. In a few lines:
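Reporter transcripts from a GATA cis-regulated unit, among multiplexed reporters in transfected HepG2 cells, were measured by RT-PCR with capillary electrophoresis after 24 h dosing. Induction or loss scored relative to DMSO.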

A short description of assay [11]: ATG_GLI_CIS: Attagene CIS-FACTORIAL HepG2 Assay for human Zinc Finger Protein GLI1 (AID 2282945). Conditions: HepG2, Attagene cis-factorial reporter mRNA, GLI element; actives raise or lower the signal. A digest of the protocol: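 HepG2 cells transiently transfected with cis-promoter multiplexed reporter units report endogenous transcription factor activity. After 24 h chemical exposure, reporter mRNA was quantified by RT-PCR, 6-FAM labelling, HpaI digestion and capillary electrophoresis, with bidirectional fitting against DMSO.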

Assay [12] in a line: ATG_ISRE_CIS: Attagene CIS-FACTORIAL HepG2 Assay for human Interferon Regulatory Factor 1 (IRF1) binding to an Interferon-Stimulated Response Element (ISRE) (AID 2282948). As to conditions: HepG2 ISRE cis-reporter (Attagene), mRNA transcription readout; actives raise or lower the signal. A digest of the protocol: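 Signal reflects induction or loss of ISRE-linked reporter mRNA in transiently transfected HepG2 cells after a 24 h treatment, detected by fluorescent RT-PCR fragments on capillary electrophoresis and normalised to DMSO.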

Assay [13] can be described thus: ATG_M_32_CIS: Attagene CIS-FACTORIAL HepG2 Assay for M32 Transcription Factor (Internal Marker) (AID 2282949).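 Also: background control marker of the multiplexed CIS panel rather than a real target.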 As to conditions: HepG2 Attagene cis-factorial M32 reporter, mRNA; actives raise or lower the signal. In a few lines: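 HepG2 human liver cells transiently transfected with cis-promoter-driven multiple reporter transcription units, dosed 24 h. Reporter mRNA quantified by RT-PCR, FAM-labelled primer extension, HpaI digest and capillary electrophoresis; bidirectional fit versus DMSO baseline.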

A short description of assay [14]: ATG_M_06_CIS: Attagene CIS-FACTORIAL HepG2 Assay for M06 Transcription Factor (Internal Marker) (AID 2282950). As to conditions: HepG2 Attagene CIS-FACTORIAL M06 internal marker reporter; actives raise or lower the signal. In a few lines:
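Serves as a background control readout. Transfected HepG2 exposed to compounds for 24 h, then reporter transcripts quantified by fluorescent RT-PCR and capillary electrophoresis. Both directions fitted against DMSO baseline.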

For assay [15], the target named is Hypoxia-inducible factor 1-alpha (Homo sapiens) (UniProt Q16665). Nature of the assay: ATG_HIF1a_CIS: Attagene CIS-FACTORIAL HepG2 Assay for human Hypoxia Inducible Factor 1 (HIF1A) (AID 2282951). Conditions: HepG2 Attagene cis-factorial HIF1a reporter transcription; actives raise or lower the signal. A digest of the protocol:
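Fluorescence intensity of capillary-separated, 6-FAM-labelled reporter amplicons gives mRNA induction in HepG2 cells carrying transfected cis-promoter reporter units; cells exposed 24 h, responses fitted up or down from DMSO.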

Assay [16] concerns the target Hepatocyte nuclear factor 6 (Homo sapiens) (UniProt Q9UBC0). Nature of the assay: ATG_HNF6_CIS: Attagene CIS-FACTORIAL HepG2 Assay for human Hepatocyte Nuclear Factor 6 (HNF6) (AID 2282952). Conditions: HepG2 Attagene cis-factorial HNF6 reporter transcription; actives raise or lower the signal. In a few lines:
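Endogenous factor activity read in transiently transfected HepG2 via promoter-regulated reporter transcripts. RNA harvested 24 h post-dosing, reverse-transcribed, PCR-amplified, FAM-labelled, HpaI-digested and resolved by capillary electrophoresis; fitted in both directions against DMSO.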

Assay [17] has as its target Heat shock factor protein 1 (Homo sapiens) (UniProt Q00613). As to the kind of experiment: ATG_HSE_CIS: Attagene CIS-FACTORIAL HepG2 Assay for human Heat Shock Transcription Factor 1 (HSE) (AID 2282953). As to conditions: HepG2 HSE cis-reporter, Attagene RNA transcription; actives raise or lower the signal. In a few lines: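 Endogenous transcription factor activity in transiently transfected HepG2, read as reporter mRNA by RT-PCR with fluorescent capillary electrophoresis after 24 h. Gain or loss of signal fitted versus DMSO baseline.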

The nature of assay [18]: ATG_MRE_CIS: Attagene CIS-FACTORIAL HepG2 Assay for human Metal Responsive Element (MRE) (AID 2282954). As to conditions: HepG2 MRE cis-reporter transcription, Attagene multiplex; actives raise or lower the signal. In a few lines:
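Cells were transfected with cis-promoter reporter transcription units, then dosed for 24 h. RNA was reverse-transcribed, amplified, fluorescently labelled and resolved by capillary electrophoresis, and activity was fitted in both directions relative to DMSO.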

The nature of assay [19]: ATG_GRE_CIS: Attagene CIS-FACTORIAL HepG2 Assay for human Glucocorticoid Response Elements (GRE) (AID 2282947). As to conditions: HepG2 GRE cis-reporter, Attagene multiplex mRNA; actives raise or lower the signal. A digest of the protocol:
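Cells (HepG2) bearing transfected cis-promoter reporter transcription units were treated with chemical for 24 hours. Reporter mRNA was measured via RT-PCR with capillary electrophoresis, and activity was fitted in both directions relative to DMSO.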

Hypoxia-inducible factor 1-alpha (Homo sapiens), sequence (Q16665 whole entry, looked up): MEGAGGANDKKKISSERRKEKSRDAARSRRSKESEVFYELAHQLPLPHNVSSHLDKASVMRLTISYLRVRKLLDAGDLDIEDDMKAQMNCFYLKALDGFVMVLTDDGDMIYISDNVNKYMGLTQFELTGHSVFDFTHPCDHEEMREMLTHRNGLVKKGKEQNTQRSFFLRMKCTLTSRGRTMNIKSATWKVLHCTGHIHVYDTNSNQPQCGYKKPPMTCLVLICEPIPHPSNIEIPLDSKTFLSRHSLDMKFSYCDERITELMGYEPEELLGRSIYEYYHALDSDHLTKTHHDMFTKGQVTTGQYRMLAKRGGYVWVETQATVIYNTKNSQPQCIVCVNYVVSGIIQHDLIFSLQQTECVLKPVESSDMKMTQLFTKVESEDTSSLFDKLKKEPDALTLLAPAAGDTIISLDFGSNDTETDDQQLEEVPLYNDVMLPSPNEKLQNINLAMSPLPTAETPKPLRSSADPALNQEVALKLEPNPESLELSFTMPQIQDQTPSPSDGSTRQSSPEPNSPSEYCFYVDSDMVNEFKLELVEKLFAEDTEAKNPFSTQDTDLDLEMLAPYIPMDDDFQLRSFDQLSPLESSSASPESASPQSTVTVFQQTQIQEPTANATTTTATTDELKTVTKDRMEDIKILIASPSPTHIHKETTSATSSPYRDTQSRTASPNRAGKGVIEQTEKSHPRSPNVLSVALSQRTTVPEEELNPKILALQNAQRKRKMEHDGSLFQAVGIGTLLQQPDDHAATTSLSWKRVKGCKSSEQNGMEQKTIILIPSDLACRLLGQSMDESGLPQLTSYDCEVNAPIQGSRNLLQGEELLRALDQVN
Heat shock factor protein 1 (Homo sapiens), sequence (Q00613 whole entry, looked up): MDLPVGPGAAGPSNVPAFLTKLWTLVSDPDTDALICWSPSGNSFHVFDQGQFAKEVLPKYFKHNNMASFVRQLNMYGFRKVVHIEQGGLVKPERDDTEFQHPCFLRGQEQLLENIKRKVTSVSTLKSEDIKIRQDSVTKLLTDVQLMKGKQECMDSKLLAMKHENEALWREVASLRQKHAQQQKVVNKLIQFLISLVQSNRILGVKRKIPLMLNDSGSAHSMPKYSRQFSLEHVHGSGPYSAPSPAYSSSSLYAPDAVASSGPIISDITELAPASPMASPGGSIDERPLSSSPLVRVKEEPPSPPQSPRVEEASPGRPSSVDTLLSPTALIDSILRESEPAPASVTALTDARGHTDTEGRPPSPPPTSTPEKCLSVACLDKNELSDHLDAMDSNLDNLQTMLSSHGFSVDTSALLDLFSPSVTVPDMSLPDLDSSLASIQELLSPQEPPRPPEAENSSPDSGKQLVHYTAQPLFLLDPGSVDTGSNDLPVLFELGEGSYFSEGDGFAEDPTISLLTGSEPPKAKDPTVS
Hepatocyte nuclear factor 6 (Homo sapiens), sequence (Q9UBC0 whole entry, looked up): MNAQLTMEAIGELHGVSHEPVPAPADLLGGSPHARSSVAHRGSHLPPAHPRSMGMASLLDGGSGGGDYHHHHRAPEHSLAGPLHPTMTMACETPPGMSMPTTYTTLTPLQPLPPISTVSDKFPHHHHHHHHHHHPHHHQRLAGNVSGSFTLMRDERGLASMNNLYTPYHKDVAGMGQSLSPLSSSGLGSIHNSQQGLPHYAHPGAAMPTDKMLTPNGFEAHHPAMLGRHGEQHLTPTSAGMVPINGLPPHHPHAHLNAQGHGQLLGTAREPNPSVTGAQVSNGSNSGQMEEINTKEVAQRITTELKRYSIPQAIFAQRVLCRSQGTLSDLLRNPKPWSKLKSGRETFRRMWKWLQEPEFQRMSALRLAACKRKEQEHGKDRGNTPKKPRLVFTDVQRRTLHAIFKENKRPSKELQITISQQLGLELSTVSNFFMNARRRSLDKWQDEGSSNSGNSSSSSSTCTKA
Transcription factor E2F1 (Homo sapiens), sequence (Q01094 whole entry, looked up): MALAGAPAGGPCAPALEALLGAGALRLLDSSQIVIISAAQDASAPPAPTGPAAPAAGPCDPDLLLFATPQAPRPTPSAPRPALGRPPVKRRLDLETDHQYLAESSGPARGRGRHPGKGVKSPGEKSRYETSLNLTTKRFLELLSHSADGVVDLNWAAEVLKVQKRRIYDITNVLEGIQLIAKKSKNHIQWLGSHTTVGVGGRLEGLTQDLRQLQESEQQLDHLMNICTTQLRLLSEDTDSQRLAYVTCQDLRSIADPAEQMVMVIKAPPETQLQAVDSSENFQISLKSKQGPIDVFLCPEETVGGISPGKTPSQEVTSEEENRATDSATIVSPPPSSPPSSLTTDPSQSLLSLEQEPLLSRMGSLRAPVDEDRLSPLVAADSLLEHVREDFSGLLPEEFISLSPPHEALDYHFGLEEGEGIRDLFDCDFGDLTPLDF
Hepatocyte nuclear factor 3-beta (Homo sapiens), sequence (Q9Y261 whole entry, looked up): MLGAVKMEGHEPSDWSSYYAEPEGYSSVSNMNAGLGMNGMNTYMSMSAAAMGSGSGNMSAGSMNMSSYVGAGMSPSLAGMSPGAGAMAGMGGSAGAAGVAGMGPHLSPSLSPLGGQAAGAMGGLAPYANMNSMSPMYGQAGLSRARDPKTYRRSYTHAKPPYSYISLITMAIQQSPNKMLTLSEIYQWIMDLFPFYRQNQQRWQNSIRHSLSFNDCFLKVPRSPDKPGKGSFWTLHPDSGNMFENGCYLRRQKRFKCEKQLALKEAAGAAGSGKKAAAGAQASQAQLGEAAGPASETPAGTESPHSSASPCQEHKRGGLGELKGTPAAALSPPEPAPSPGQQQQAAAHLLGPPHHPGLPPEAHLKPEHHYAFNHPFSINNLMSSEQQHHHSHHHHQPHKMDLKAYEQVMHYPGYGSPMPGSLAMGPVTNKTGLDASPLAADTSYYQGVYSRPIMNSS

As for `CN/C(=N\[N+](=O)[O-])NCc1cnc(Cl)s1`, the compound was classed as inactive in [1], in assay [2], in assay [3], in [4], in assay [5] and in assay [6]. Further, the result in assay [7], in assay [8], in [9], in assay [10], in [11] and in assay [12] was inactive. For the same compound, the result in [13], in [14], in assay [15], in [16], in [17] and in [18] was inactive.
Take `Cc1ccc(N=CN(C)C=Nc2ccc(C)cc2C)c(C)c1`: the result in assay [1], in assay [2], in assay [3], in assay [4], in assay [5] and in [6] was inactive. In addition, the compound was called inactive in assay [7], in [8], in [9], in [10], in [11] and in [19]. The call in assay [12], in assay [13], in assay [14], in [15], in [16] and in assay [17] was inactive. Further, in assay [18], the compound was called inactive.
Regarding `COP(=S)(OC)SCn1nnc2ccccc2c1=O`, the result in assay [1], in assay [2], in assay [3], in assay [5], in assay [6] and in [7] was inactive. Moreover, the compound was classed as inactive in assay [8], in [9], in assay [10], in assay [11], in assay [12] and in assay [13]. The call in assay [14], in [15], in [16] and in assay [17] was inactive. The results for the AC50 in assay [4] and in assay [18] were 23.7 µM (active) and 17.3 µM (active), respectively.
With `CC1(C)CON(Cc2ccccc2Cl)C1=O`, the compound was classed as inactive in assay [1], in assay [2], in assay [3], in assay [4], in [5] and in assay [7]. Further, the call in assay [8], in [9], in assay [10], in assay [11], in [12] and in [13] was inactive. Further, the call in [14], in assay [15], in assay [16], in [17] and in assay [18] was inactive. Moreover, the half-maximal activity concentration (AC50) in assay [6] was 50 µM (active).
